The source of these data is PubChem BioAssay (EPA / NIEHS).

Experiment [1] can be described thus: ATG_E_Box_CIS: Attagene CIS-FACTORIAL HepG2 Assay for human Enhancer Box (E-box) (AID 2282936; active means hit-call score of the fitted dose curve at least 0.9, where 1 is the maximum; inactive means score below 0.9). Conditions: HepG2 E-box cis-reporter transcription, actives raise or lower the signal. A digest of the protocol: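 Cells: HepG2 (human liver), transient MRTU transfection. Exposure 24 h. RNA → oligo(dT) RT → PCR → 6-FAM label → HpaI → CE. Activity fitted both directions relative to DMSO.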

Experiment [2] in a line: ATG_M_61_CIS: Attagene CIS-FACTORIAL HepG2 Assay for M61 Transcription Factor (Internal Marker) (AID 2282937; active means hit-call score of the fitted dose curve at least 0.9, where 1 is the maximum; inactive means score below 0.9). Conditions: HepG2 Attagene CIS-FACTORIAL M61 internal marker reporter; actives raise or lower the signal. In outline:
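Multiplexed reporter mRNA assay, HepG2 human hepatoma cells, 24 h treatment. Signal: FAM-labelled, HpaI-digested RT-PCR fragments by CE. Fit: bidirectional, baseline DMSO.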

Experiment [3] deals with Hypoxia-inducible factor 1-alpha (Homo sapiens) (UniProt Q16665). Description: ATG_HIF1a_CIS: Attagene CIS-FACTORIAL HepG2 Assay for human Hypoxia Inducible Factor 1 (HIF1A) (AID 2282951; active means hit-call score of the fitted dose curve at least 0.9, where 1 is the maximum; inactive means score below 0.9). Conditions: HepG2 Attagene cis-factorial HIF1a reporter transcription; actives raise or lower the signal. In outline: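 Cis-element reporter constructs were transiently transfected into HepG2 cells, which were treated for 24 h; reporter RNA was reverse-transcribed, amplified, labelled and resolved by capillary electrophoresis.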
Chain of Hypoxia-inducible factor 1-alpha (Homo sapiens) (Q16665 whole entry, looked up): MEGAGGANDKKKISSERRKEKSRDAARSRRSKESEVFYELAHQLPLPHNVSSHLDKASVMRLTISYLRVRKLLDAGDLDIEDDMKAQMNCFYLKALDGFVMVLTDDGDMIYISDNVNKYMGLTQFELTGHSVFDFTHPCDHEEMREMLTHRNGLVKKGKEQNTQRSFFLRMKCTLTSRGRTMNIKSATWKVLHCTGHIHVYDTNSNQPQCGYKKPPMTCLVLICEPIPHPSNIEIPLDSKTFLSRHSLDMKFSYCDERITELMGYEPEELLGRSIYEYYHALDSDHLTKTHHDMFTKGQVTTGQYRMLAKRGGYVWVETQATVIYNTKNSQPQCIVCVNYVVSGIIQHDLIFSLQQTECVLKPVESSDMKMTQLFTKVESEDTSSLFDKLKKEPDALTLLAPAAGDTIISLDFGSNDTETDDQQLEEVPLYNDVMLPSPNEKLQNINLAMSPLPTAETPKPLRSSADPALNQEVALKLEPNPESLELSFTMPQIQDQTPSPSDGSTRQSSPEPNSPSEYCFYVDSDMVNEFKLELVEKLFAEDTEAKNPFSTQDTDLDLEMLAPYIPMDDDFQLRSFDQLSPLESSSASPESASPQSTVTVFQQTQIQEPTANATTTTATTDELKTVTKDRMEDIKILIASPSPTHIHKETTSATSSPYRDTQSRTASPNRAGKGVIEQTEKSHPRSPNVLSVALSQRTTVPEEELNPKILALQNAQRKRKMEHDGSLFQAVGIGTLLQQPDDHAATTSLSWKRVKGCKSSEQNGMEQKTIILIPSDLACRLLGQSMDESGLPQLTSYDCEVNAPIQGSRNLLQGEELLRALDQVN

A short description of experiment [4]: ATG_PBREM_CIS: Attagene CIS-FACTORIAL HepG2 Assay for human Phenobarbital-responsive Enhancer Module (PBREM) (AID 2282955; active means hit-call score of the fitted dose curve at least 0.9, where 1 is the maximum; inactive means score below 0.9). Conditions: HepG2 PBREM cis-reporter, Attagene multiplexed transcription; actives raise or lower the signal. A digest of the protocol:
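Multiplexed cis-reporter readout in human hepatoma HepG2 cells; PBREM-regulated transcript quantified after 24 h exposure by fluorescent RT-PCR fragment analysis. Signal changes up or down fitted relative to DMSO.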

Experiment [5] is described as follows: ATG_M_19_TRANS: Attagene TRANS-FACTORIAL HepG2 Assay for M19 Transcription Factor (Internal Marker) (AID 2282974). Conditions: HepG2 Attagene TRANS-FACTORIAL M19 internal marker reporter. In outline:
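Multiplexed TRANS format: HepG2 liver cells bearing transient GAL4-UAS reporter units, chemical treatment 24 h, reporter transcripts quantified by RT-PCR plus capillary electrophoresis. DMSO defines baseline.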

Experiment [6] is described as follows: ATG_M_32_TRANS: Attagene TRANS-FACTORIAL HepG2 Assay for M32 Transcription Factor (Internal Marker) (AID 2282984).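 Further: transcript level of a background control reporter unit measured by RT-PCR and capillary electrophoresis.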 The settings on record: HepG2 Attagene TRANS M32 internal marker reporter. A digest of the protocol: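 Measures reporter mRNA induction in human HepG2 liver cells after 24 h chemical treatment. Transcripts from transiently transfected GAL4-UAS reporter units are amplified, fluorescently labelled and sized by capillary electrophoresis; gain of signal relative to DMSO.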

A short description of experiment [7]: ATG_NFI_CIS: Attagene CIS-FACTORIAL HepG2 Assay for human Nuclear Factor I (NFI) (AID 2282989; active means hit-call score of the fitted dose curve at least 0.9, where 1 is the maximum; inactive means score below 0.9). Conditions: HepG2 cis-regulatory reporter, NFI response element transcription; actives raise or lower the signal. In outline:
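HepG2 cells transiently transfected with cis-element-driven multiplexed reporter transcription units, dosed for 24 h. Reporter mRNA quantified by RT-PCR, fluorescent labelling, HpaI digestion and capillary electrophoresis; bidirectional fit versus DMSO baseline.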

In experiment [8] the target is Peroxisome proliferator-activated receptor gamma (Homo sapiens) (UniProt P37231). Description: ATG_PPARg_TRANS: Attagene TRANS-FACTORIAL HepG2 Assay for human Peroxisome Proliferator-activated Receptor-gamma (PPARg) (AID 2283007). A digest of the protocol: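 Chimeric NR-Gal4 transactivation is measured in transiently transfected HepG2 cells by reporter mRNA induction at 24 h. Detection uses RT-PCR with fluorescent labelling and capillary electrophoresis; DMSO defines baseline.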
Chain of Peroxisome proliferator-activated receptor gamma (Homo sapiens) (P37231 whole entry, looked up, the tested form may be a part): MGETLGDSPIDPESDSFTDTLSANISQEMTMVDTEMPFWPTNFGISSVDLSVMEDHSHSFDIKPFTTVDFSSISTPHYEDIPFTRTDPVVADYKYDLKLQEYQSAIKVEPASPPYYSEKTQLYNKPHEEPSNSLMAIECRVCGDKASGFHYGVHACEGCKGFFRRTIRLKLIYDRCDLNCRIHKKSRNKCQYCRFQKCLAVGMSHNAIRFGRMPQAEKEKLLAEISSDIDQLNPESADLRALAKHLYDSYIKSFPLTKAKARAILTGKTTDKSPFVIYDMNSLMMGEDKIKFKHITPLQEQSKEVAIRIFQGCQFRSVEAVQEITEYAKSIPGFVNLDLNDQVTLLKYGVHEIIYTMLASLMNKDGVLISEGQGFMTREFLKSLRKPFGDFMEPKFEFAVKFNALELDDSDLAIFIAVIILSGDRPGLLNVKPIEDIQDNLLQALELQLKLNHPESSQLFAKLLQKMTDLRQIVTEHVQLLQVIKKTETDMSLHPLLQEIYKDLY

Experiment [9] has as its target Retinoic acid receptor RXR-alpha (Homo sapiens) (UniProt P19793). Description: ATG_RXRa_TRANS: Attagene TRANS-FACTORIAL HepG2 Assay for human Retinoid X Receptor alpha (RXRa) (AID 2283012). In outline:
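HepG2 cells transiently transfected with GAL4-UAS reporter units and chimeric RXRa-Gal4 protein, treated 24 h. Reporter mRNA measured by RT-PCR, fluorescent labelling, HpaI digestion and capillary electrophoresis. Induction fitted against DMSO.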

Experiment [10] has as its target human Retinoid X Receptor beta (RXRb), RXRB (gene 6257) (UniProt P28702). The experiment can be described thus: ATG_RXRb_TRANS: Attagene TRANS-FACTORIAL HepG2 Assay for human Retinoid X Receptor beta (RXRb) (AID 2283013). In outline:
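HepG2 cells were transiently transfected with multiplexed GAL4-UAS reporters and a chimeric RXRb-Gal4 construct, then exposed for 24 h. Reporter mRNA was quantified by RT-PCR, FAM labeling, HpaI digestion and capillary electrophoresis; gain of signal was scored against DMSO.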

In experiment [11] the target is Cellular tumor antigen p53 (Homo sapiens) (UniProt P04637). Description: TOX21_p53_BLA_p2_ratio: Tox21 HCT-116 p53 Agonism Beta-lactamase Assay, Ratio, Phase 2 (AID 2283592). In outline:
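HCT116 p53-bla; 4000 cells/well; 5 h pre-incubation; cpd in DMSO, 217-fold dilution; 16 h 37C/5% CO2; CCF4-AM 2 h RT; Ex 405, Em 460/530 ratio; DMSO = baseline; positive fitting direction.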

For experiment [12] the target is unchanged. The experiment can be described thus: TOX21_p53_BLA_p5_ratio: Tox21 HCT-116 p53 Agonism Beta-lactamase Assay, Ratio, Phase 5 (AID 2283599). In outline:
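Beta-lactamase reporter ratio (blue 460 nm over green 530 nm, 405 nm excitation) after 2 h CCF4-AM loading, in HCT-116 cells exposed 16 h at 37 C to compounds pinned at 217-fold dilution. Increases relative to DMSO baseline scored.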

The target is the same in experiment [13]. Description: TOX21_p53_BLA_p4_ratio: Tox21 HCT-116 p53 Agonism Beta-lactamase Assay, Ratio, Phase 4 (AID 2283601). In outline:
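Signal is the blue/green (460nm/530nm) ratio of cleaved versus uncleaved CCF4-AM substrate, read after 2 h substrate loading. Cells were HCT116 carrying the p53-responsive beta-lactamase reporter, dosed 16 h at 37C, 5% CO2; CellTiter-Glo measured in parallel.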

A short description of experiment [14]: ACEA_ER_AUC_viability: ACEA Biosciences xCELLigence Real-Time Cell Analysis on Estrogen Receptor Agonism for Viability (AID 2283782).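 Further: continuous compound exposure with impedance area under curve over 80 h; hit means loss of impedance signal meaning reduced cell growth or viability.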 In outline:
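T-47D; phenol red-free RPMI1640 + 10% CS-FBS; 8 conc., 1:4 serial, max 100 uM final, ≤0.5% DMSO; n = 2; continuous exposure; impedance monitored to 80 h post-dose; AUC vs DMSO.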

The nature of experiment [15]: ATG_AP_1_CIS: Attagene CIS-FACTORIAL HepG2 Assay for human Activator Protein 1 (AP-1) (AID 2282931; active means hit-call score of the fitted dose curve at least 0.9, where 1 is the maximum; inactive means score below 0.9). Conditions: HepG2 Attagene cis-factorial AP-1 reporter mRNA; actives raise or lower the signal. In outline:
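We transfected HepG2 cells transiently with a set of cis-regulated reporter transcription units, dosed them for 24 h, and quantified reporter mRNA via RT-PCR and capillary electrophoresis, scoring gain or loss of signal relative to DMSO.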

A short description of experiment [16]: ATG_GRE_CIS: Attagene CIS-FACTORIAL HepG2 Assay for human Glucocorticoid Response Elements (GRE) (AID 2282947; active means hit-call score of the fitted dose curve at least 0.9, where 1 is the maximum; inactive means score below 0.9). The settings on record: HepG2 GRE cis-reporter, Attagene multiplex mRNA; actives raise or lower the signal. A digest of the protocol:
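Transient MRTU transfection of human HepG2 liver cells; cis-regulated reporters report endogenous factors. 24 h dosing → RNA isolation → RT-PCR → 6-FAM primer extension → HpaI cut → CE fragment analysis. Bidirectional fit, DMSO negative control.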

Experiment [17] can be described thus: ATG_M_06_TRANS: Attagene TRANS-FACTORIAL HepG2 Assay for M06 Transcription Factor (Internal Marker) (AID 2282983).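 Further: reporter transcript level by RT-PCR then capillary electrophoresis fluorescence.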 Conditions: HepG2 Attagene TRANS M06 internal marker reporter. A digest of the protocol: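 Transfect HepG2 with MRTUs → dose compounds 24 h → isolate RNA, oligo(dT) RT → PCR with reporter primers → 6-FAM primer extension → HpaI digest → CE fragment analysis. Positive direction vs DMSO.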

Experiment [18] in a line: TOX21_p53_BLA_p5_viability: Viability Assessment in the Tox21 HCT-116 p53 Agonism Beta-lactamase Assay, Phase 5 (AID 2283600). A digest of the protocol: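 4000 cells/well; 5 h pre-incubation; DMSO compounds pin-transferred, 217-fold dilution; 16 h, 37C/5% CO2; CCF4-AM 2 h RT; CellTiter-Glo 30 min RT; luminescence.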
For experiment [19], the target named is Aryl hydrocarbon receptor (Homo sapiens) (UniProt P35869). Description: ATG_Ahr_CIS: Attagene CIS-FACTORIAL HepG2 Assay for human Aryl Hydrocarbon Receptor (Ahr) (AID 2282930; active means hit-call score of the fitted dose curve at least 0.9, where 1 is the maximum; inactive means score below 0.9). The settings on record: HepG2 AhR cis-factorial reporter transcription; actives raise or lower the signal. A digest of the protocol: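 HepG2, transient MRTU (cis) transfection, 24 h exposure. RNA → cDNA → PCR → 6-FAM primer extension → HpaI 2 h 37 C → CE. Fit: bidirectional, DMSO baseline.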
Chain of Aryl hydrocarbon receptor (Homo sapiens) (P35869 whole entry, looked up): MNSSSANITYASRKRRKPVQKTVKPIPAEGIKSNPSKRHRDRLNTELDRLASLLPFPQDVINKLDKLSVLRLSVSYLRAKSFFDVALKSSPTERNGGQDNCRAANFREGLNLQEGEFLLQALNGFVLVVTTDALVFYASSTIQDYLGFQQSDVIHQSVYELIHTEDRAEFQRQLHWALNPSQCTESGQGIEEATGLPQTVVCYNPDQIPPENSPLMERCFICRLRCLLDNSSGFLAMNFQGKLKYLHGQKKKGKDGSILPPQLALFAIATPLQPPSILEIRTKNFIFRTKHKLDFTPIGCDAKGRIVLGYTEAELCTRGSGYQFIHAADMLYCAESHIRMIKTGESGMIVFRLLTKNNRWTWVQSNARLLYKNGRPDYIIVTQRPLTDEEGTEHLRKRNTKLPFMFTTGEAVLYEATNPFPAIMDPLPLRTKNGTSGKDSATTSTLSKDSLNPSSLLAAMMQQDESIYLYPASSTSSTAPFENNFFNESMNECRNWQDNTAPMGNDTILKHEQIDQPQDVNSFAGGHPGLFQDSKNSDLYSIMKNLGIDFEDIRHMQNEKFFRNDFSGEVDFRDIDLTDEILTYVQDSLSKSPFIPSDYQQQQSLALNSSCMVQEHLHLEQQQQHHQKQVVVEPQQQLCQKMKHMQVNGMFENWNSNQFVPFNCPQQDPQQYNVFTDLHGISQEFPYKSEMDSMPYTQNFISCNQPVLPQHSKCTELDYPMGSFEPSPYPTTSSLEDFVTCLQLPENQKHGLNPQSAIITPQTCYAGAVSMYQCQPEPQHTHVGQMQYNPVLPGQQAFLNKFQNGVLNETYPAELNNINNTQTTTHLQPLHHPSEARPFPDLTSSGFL

Experiment [20] is described as follows: ATG_PPRE_CIS: Attagene CIS-FACTORIAL HepG2 Assay for human Peroxisome Proliferator-activated Response Element (PPRE) (AID 2282958; active means hit-call score of the fitted dose curve at least 0.9, where 1 is the maximum; inactive means score below 0.9). Conditions: HepG2 PPRE cis-element reporter, Attagene transcription factor profiling; actives raise or lower the signal. In outline: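 DMSO served as negative control and baseline for bidirectional curve fitting. Signal came from PPRE-regulated reporter mRNA in HepG2 cells, measured 24 h post-dosing by RT-PCR, 6-FAM primer extension and capillary electrophoresis.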

SMILES strings stand for the structures. Inconclusive results are not listed. The source made the active and inactive calls. How the source made its calls, unless noted: active means hit-call score of the fitted dose curve at least 0.9, where 1 is the maximum; inconclusive means response in the unintended direction; inactive means score below 0.9.

Chain of Retinoic acid receptor RXR-alpha (Homo sapiens) (P19793 whole entry, looked up, the tested form may be a part): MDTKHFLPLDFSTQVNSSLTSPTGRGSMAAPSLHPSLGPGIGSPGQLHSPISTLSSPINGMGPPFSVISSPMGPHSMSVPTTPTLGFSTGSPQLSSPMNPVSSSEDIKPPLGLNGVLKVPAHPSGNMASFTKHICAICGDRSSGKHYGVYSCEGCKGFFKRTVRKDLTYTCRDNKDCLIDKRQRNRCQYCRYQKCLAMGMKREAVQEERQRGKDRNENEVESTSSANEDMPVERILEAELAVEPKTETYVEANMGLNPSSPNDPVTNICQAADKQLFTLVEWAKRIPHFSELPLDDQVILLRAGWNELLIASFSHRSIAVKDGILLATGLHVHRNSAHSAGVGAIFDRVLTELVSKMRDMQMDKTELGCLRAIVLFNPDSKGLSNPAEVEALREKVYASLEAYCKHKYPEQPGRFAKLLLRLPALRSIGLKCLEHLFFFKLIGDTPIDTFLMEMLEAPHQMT
Chain of Cellular tumor antigen p53 (Homo sapiens) (P04637 whole entry, looked up): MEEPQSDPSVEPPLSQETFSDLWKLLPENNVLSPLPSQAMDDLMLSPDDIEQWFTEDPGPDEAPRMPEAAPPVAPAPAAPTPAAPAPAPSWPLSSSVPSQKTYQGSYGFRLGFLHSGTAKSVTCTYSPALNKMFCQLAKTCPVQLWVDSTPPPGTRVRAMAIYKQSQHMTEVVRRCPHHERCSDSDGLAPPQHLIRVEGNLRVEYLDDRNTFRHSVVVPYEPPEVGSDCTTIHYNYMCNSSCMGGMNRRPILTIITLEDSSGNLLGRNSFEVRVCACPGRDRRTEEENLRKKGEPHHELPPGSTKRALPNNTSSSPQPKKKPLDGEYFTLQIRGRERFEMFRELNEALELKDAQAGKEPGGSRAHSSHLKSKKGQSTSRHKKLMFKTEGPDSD
Chain of human Retinoid X Receptor beta (RXRb), RXRB (gene 6257) (P28702 whole entry, looked up, the tested form may be a part): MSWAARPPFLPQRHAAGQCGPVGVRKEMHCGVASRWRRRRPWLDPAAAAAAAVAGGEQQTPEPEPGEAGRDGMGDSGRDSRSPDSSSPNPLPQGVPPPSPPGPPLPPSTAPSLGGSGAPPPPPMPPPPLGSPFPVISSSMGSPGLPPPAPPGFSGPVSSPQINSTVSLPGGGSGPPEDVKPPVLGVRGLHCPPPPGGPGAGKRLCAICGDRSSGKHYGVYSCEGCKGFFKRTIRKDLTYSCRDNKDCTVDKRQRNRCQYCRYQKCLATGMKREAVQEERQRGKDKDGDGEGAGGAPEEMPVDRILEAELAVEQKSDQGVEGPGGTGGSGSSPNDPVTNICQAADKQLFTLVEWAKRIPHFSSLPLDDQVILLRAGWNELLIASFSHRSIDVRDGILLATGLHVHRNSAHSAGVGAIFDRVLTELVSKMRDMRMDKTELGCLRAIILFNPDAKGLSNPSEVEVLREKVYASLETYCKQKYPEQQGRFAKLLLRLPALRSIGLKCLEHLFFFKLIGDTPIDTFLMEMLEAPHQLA

As for `CC=Cc1ccc2c(c1)OCO2`, the outcome in experiment [1], in [2], in [3], in experiment [4], in [5] and in [6] was inactive. Also, the outcome in experiment [7], in experiment [8], in experiment [9], in experiment [10], in [11] and in experiment [12] was inactive. Besides, the outcome in experiment [13] and in experiment [14] was inactive.

As to `CC1CCC(=O)O1` (stereo unspecified), the compound was classed as inactive in experiment [15], in [16], in experiment [5], in experiment [11], in experiment [12] and in experiment [13]. Also, the AC50 in experiment [14] was 50 µM (active).

In the case of `O=C(CCN1CC1)OCC(CO)(COC(=O)CCN1CC1)COC(=O)CCN1CC1`, the result in [15], in experiment [1], in [2], in experiment [16], in [3] and in [4] was inactive. The compound was called inactive in [17], in experiment [7], in experiment [8], in [9], in [10] and in [11]. Besides, the result in experiment [12], in experiment [18] and in experiment [13] was inactive. For the same compound, in experiment [14], the AC50 is 63.1 µM (active).

For `COC(=O)COc1ccc(Cl)cc1Cl`, the compound was classed as inactive in experiment [2], in [3], in [5], in experiment [6], in [7] and in [9]. The outcome in experiment [11], in [18] and in experiment [13] was inactive.

`COc1cc(OC)c(OC)cc1C=O`: the outcome in experiment [1], in experiment [2], in experiment [16], in [3], in experiment [4] and in experiment [5] was inactive. For the same compound, the call in experiment [6], in experiment [7], in experiment [8], in [9], in experiment [10] and in [11] was inactive. Besides, the result in experiment [12], in experiment [18] and in experiment [13] was inactive.

Regarding `O=C(NC(=O)c1c(F)cccc1F)Nc1ccc(Oc2ccc(C(F)(F)F)cc2Cl)cc1F`, the AC50 in experiment [19] is 8.23 µM (active); in experiment [8], 3.59 µM (active). Also, the call in [15], in experiment [1], in experiment [2], in [3], in experiment [4] and in experiment [20] was inactive. The call in [5], in experiment [7], in experiment [9], in experiment [10], in experiment [11] and in experiment [12] was inactive. Besides, the compound was classed as inactive in [18] and in [13].

Regarding `O=[N+]([O-])O.O=[N+]([O-])O.[Cd]`, the outcome in [1], in experiment [2], in experiment [16], in [3], in experiment [5] and in [17] was inactive. In addition, the result in experiment [6], in experiment [8], in [9] and in experiment [18] was inactive. Also, the AC50 in experiment [7] was 2.18 µM (active).

With `NNc1ccccc1`, the call in experiment [15], in experiment [1], in [2], in experiment [3], in [4] and in experiment [17] was inactive. The result in experiment [6], in [9], in experiment [10] and in experiment [14] was inactive. For the same compound, in experiment [8], the AC50 is 29.2 µM (active).

`Cc1ccc(C)c2ccccc12`: the compound was called inactive in experiment [15], in experiment [1], in experiment [2], in experiment [4], in experiment [20] and in [5]. The outcome in experiment [6], in [8], in experiment [9] and in experiment [14] was inactive. In addition, the concentration at half-maximal activity (AC50) in experiment [10] is 83.3 µM (active).

For the compound `CN1C[C@H](C(=O)N[C@]2(C)O[C@@]3(O)[C@@H]4CCCN4C(=O)[C@H](Cc4ccccc4)N3C2=O)C=C2c3cccc4[nH]cc(c34)C[C@H]21`, the concentration at half-maximal activity (AC50) in [15] was 23.1 µM (active). Further, the outcome in experiment [1], in experiment [16], in experiment [3], in experiment [4], in [5] and in [6] was inactive. The call in [7], in experiment [11], in experiment [12] and in experiment [13] was inactive.
